The record followed here is PubChem BioAssay (NCI).

The structures appear in SMILES notation. About 83,000 compounds went through this panel and 20% of them were active in at least one assay; those are over-represented in the sample as a whole.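 A percent growth of 40 corresponds to 60% growth inhibition; 0 means no net growth; -100 means all cells died. Active threshold: below 10.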 Active and inactive are the calls of the source.

The assay relates to HL-60(TB) leukemia. The experiment in a line: NCI-60 one-dose screen, 48 h (100 = growth as untreated, 0 = no growth, -100 = all killed). Conditions: 10 µM unless noted.
Regarding `c1c2c(cc3c1OCO3)Cc1cc3c(cc1Cc1cc4c(cc1C2)OCO4)OCO3`, the growth was 116% (inactive). Regarding `CC(OC(=O)Nc1cccc(Cl)c1)C(=O)O` (stereo unspecified), the growth was 90.2% (inactive). For `CCOC(=O)c1[nH]c(-c2ccc(Cl)cc2)cc1-c1cccnc1`, the growth was -20.7% (active). Turning to `N=C(N)c1ccc(-c2ccc(-c3ccc(Cl)cc3)s2)s1`, the growth was -58.6% (active). As for `COc1cccc(C(=O)Cn2cc(/C=C(\C#N)S(=O)(=O)c3ccccc3)c3ccccc32)c1`, the growth is 102% (inactive). With `O=C(c1ccccc1)c1ccc(N2C(=O)C3C4c5ccccc5C(/C=C/C(=O)c5ccccn5)(c5ccccc54)C3C2=O)cc1` (stereo unspecified) the figure was 30% (inactive). For the molecule `CCC(C)(c1cc(C(C)(C)C)c(O)c(C(C)(C)C)c1)c1cc(C(C)(C)C)c(O)c(C(C)(C)C)c1`, the growth is 99.3% (inactive). Under `COc1ccc(N(Cc2cc(OC)c(OC)c(OC)c2)C2OC(=O)c3ccccc32)cc1` (stereo unspecified) stands 2.92% (active). In the case of `O=c1c2c(c3ccccc3n1-c1ccccc1)NC(=S)NC2c1ccc(Cl)cc1` (stereo unspecified), the growth is 22.1% (inactive).

For the molecule `CC(C)[N+]1(C)C2CC[C@@H]1CC(OC(=O)C(CO)c1ccccc1)C2` (stereo partly specified), the growth is 107% (inactive). With `CN1CCN(C(=O)[C@]23CCC(C)(C)C[C@H]2C2=CC[C@@H]4[C@@]5(C)C/C(=C/c6cccnc6)C(=O)C(C)(C)[C@@H]5CC[C@@]4(C)[C@]2(C)CC3)CC1` the figure was -32.4% (active); with `O=C(c1ccccc1)C(c1ccccc1)N1CCOCC1` (stereo unspecified), 94.4% (inactive). As for `FC(F)(F)c1nc2c(NCc3ccc(-c4ccccc4)cc3)cccc2[nH]1`, the growth was 21.1% (inactive).

Take `CCCCCc1ccc(C)cc1OC(=O)CCl`: the growth was 114% (inactive). Under `Brc1ccc2[nH]cc(-c3cncn3CCc3ccccc3)c2c1` stands 39.3% (inactive). Consider `COc1cccc(-c2nc3sccn3c2-c2ccnc(NCCCNS(=O)(=O)c3cccc(F)c3)c2)c1`, for which the growth is -26.9% (active). On to `COc1cc(/C=C2\CN(S(=O)(=O)c3ccc(C)cc3)C/C(=C\c3cc(CN4CCCCC4)c(O)c(OC)c3)C2=O)cc(CN2CCCCC2)c1O`, for which the growth was -37.2% (active). With `Cc1ccc(C)c2c1sc1nc(N3CCOCC3)c(C#N)c(=O)n12`, the growth was 93.4% (inactive).

As to `COc1cc(C2=NN(C(C)=O)C(c3cccc(Nc4ccnc5cc(C(F)(F)F)ccc45)c3)C2)cc(OC)c1OC` (stereo unspecified), the growth is 10.6% (inactive). With `CCOC(=O)c1c2c(cn1Cc1ccccc1)-c1oncc1CC2` the figure was 98.6% (inactive); with `CCOC(=O)c1cc2c(n1Cc1cc(OC)c(OC)c(OC)c1)-c1oncc1CCC2`, -8.69% (active). With `Cn1cnc([N+](=O)[O-])c1Sc1nnc(-c2ccccc2)c(-c2ccccc2)n1` the figure was 104% (inactive). Turning to `CCSc1nc2ccccc2o1`, the growth was 97.5% (inactive). Take `CCN(CC)CCC(CNc1ccnc2cc(Cl)ccc12)c1ccccc1` (stereo unspecified): the growth is 58.5% (inactive). In the case of `C[C@@H](C[C@H](CCO)c1ccccc1)c1ccc2ccccc2c1`, the growth was -38.5% (active). With `CCNC(=O)Oc1ccc(/C(=C(\C)c2ccccc2)c2ccc(OCCCN(C)C)cc2)cc1`, the growth was 53.2% (inactive).
